Test results as given in PubChem BioAssay.
Active and inactive are the calls of the source.

Key:
Albumin (Bos taurus) = Albumin (Bos taurus) (UniProt P02769); assay: bovine serum albumin binders on microarray, profiling panel, artefact control for SMM control protein annotation, biochemical, small-molecule microarray, Alexa647 label, 635/667 nm fluorescence (AID 1118); conditions: BSA-A647 binding, fluorescence 635 nm, higher = more signal;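 note: score merges 667 nm emission intensity and signal-to-noise per printed compound spot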
Albumin (Bos taurus), sequence (P02769 whole entry, looked up): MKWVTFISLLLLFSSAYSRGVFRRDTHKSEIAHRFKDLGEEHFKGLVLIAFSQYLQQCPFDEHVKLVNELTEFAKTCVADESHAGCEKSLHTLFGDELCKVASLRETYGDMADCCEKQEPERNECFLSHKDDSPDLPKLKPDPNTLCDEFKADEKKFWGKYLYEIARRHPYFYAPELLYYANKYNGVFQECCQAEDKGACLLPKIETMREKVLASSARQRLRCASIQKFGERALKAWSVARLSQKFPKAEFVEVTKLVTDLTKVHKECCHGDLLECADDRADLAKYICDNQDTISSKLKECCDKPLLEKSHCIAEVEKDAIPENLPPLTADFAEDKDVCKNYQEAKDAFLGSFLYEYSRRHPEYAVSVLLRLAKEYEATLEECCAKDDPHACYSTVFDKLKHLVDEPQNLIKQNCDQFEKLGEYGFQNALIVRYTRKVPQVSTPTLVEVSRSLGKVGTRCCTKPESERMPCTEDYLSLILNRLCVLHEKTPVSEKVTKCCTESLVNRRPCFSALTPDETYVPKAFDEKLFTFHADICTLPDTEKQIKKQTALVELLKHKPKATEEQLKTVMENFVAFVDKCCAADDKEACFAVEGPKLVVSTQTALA

[1] = small-molecule microarray binders of probe aXIP, primary screen, biochemical, NeuroSMM set, 635/667 nm fluorescence (AID 1119); conditions: higher = more signal, called active from +8 up or from −8 down;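 note: probe is the protein aXip251-270 applied at 1 µg/mL to compound-printed slides; binding of probe to printed compounds measured as 667 nm fluorescence plus signal to noise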
[2] = small-molecule binders of probe aNOTCH3, primary screen, biochemical, small-molecule microarray, 635/667 nm fluorescence (AID 1120); conditions: higher = more signal;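 note: probe is a biotin-tagged antibody raised against NOTCH3 rather than NOTCH3 protein; score merges spot fluorescence near 667 nm with spot signal to noise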
[3] = small-molecule binders of probe aNOTCH2, primary screen, biochemical, small-molecule microarray, 635/667 nm fluorescence (AID 1121); conditions: higher = more signal;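 note: score merges feature fluorescence read at 667 nm with its signal to noise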
[4] = target: Carbonic anhydrase 2 (Homo sapiens) (UniProt P00918); assay: CAII small-molecule binders, profiling panel, biochemical, small-molecule microarray, Alexa647-labelled CAII (AID 1122); conditions: CAII-A647 binding fluorescence, higher = more signal
[5] = COS7 lysate on small-molecule microarray, probe aHis, 635 nm (AID 1123); conditions: COS7 cell lysate, fluorescence, higher = more signal;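 note: z-score combines 667nm fluorescence intensity with signal-to-noise per printed compound spot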
[6] = compound binding in COS7 lysate, probe aLAP1, primary screen, cell lysate, small-molecule microarray (AID 1124); conditions: probe aLAP1, fluorescence, higher = more signal;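 note: lysate comes from COS7 cells expressing LAP1 and is applied at 0.3 µg/mL; score merges spot fluorescence near 667 nm with signal-to-noise over triplicate slides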
Sam68 (KHDRBS1) = assay: Sam68 small-molecule binders, primary screen, biochemical, small-molecule microarray, 635 nm fluorescence (AID 1125); conditions: small-molecule microarray binding, higher = more signal;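 note: score merges 667 nm channel intensity with signal to noise over triplicate slides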
[7] = test system: Chordin-like protein 2 (CHRDL2); assay: CHRDL2 small-molecule binders, primary screen, biochemical, small-molecule microarray, 635 nm fluorescence (AID 1126); conditions: small-molecule microarray binding, fluorescence 635 nm; higher = more signal;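 note: printed compound slides probed with Chrdl2 protein at 4 µg/mL for 1 h at 4 C; score merges 667 nm emission intensity with signal to noise over three replicate slides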
[8] = target: Concanavalin-A (Canavalia ensiformis) (UniProt P02866); assay: ConA small-molecule binders, primary screen, artefact control for SMM control protein annotation, biochemical, small-molecule microarray, Alexa647 label, 635 nm (AID 1127); conditions: ConA-A647 binding fluorescence, higher = more signal;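 note: z combines 667 nm emission intensity with signal-to-noise across three replicate slides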
Concanavalin-A (Canavalia ensiformis), sequence (P02866 whole entry, looked up): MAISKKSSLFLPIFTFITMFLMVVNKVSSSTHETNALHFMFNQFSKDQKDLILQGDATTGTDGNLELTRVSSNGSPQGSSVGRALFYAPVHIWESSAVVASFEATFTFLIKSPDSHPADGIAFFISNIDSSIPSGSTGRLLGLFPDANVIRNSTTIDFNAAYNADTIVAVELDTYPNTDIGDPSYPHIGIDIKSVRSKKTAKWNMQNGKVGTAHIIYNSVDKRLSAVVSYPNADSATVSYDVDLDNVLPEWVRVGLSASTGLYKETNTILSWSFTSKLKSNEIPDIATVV

[9] = anti-His antibody binders, primary screen, artefact control for SMM control protein annotation, biochemical, small-molecule microarray, 635 nm fluorescence (AID 1128); conditions: anti-His Alexa647 antibody binding, higher = more signal;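 note: score merges feature fluorescence with signal-to-noise for each printed compound spot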
[10] = test system: Human papillomavirus type 1a E7 protein (residues 1-88); assay: HPV1a E7 small-molecule binders, primary screen, biochemical, small-molecule microarray, residues 1-88, 635 nm (AID 1129); conditions: small-molecule microarray binding, fluorescence 635 nm; higher = more signal
[11] = target: Focal adhesion kinase 1 (Homo sapiens) (UniProt Q05397); assay: small-molecule microarray binders of FAK, primary screen, biochemical, 635/667 nm fluorescence, BSA, DTT (AID 1130); conditions: PTK2 binding, 635 nm fluorescence, higher = more signal;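 note: composite of spot emission at 667 nm and signal to noise over triplicate slides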
Focal adhesion kinase 1 (Homo sapiens), sequence (Q05397 whole entry, looked up): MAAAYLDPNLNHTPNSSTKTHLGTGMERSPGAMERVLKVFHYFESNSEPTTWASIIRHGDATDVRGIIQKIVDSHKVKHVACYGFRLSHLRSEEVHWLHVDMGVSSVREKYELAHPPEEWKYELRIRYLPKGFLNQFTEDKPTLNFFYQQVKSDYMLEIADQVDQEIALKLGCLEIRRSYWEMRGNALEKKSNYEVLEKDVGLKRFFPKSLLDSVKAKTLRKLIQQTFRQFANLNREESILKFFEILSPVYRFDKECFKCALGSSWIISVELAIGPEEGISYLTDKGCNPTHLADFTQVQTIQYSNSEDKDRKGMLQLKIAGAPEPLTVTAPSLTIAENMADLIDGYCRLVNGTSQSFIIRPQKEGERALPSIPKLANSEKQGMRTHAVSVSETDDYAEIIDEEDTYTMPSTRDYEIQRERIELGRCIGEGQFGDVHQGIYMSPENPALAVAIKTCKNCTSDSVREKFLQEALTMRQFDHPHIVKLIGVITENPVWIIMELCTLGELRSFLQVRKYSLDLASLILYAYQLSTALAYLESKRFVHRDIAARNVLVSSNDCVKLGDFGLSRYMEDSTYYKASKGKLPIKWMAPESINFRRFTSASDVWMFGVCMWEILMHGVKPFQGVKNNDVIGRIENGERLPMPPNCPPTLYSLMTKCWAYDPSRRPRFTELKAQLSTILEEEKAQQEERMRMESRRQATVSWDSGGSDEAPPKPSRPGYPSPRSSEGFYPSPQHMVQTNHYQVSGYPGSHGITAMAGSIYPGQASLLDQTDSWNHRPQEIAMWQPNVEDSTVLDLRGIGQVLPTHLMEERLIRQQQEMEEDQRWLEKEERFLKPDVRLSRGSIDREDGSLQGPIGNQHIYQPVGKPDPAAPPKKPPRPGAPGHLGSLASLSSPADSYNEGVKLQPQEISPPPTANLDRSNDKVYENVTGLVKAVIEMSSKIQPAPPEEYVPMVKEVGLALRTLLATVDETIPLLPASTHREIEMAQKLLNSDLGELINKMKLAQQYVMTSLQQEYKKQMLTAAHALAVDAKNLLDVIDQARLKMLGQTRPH

[12] = test system: Fibrinogen (Alexa647-labelled); assay: fibrinogen binders on compound microarrays, profiling panel, artefact control for SMM control-protein annotation, biochemical, small-molecule microarray, 635/667 nm fluorescence (AID 1131); conditions: fibrinogen-A647 binding fluorescence, higher = more signal;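 note: z-score merges 667 nm fluorescence with per-spot signal-to-noise over triplicate slides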
[13] = target: Follistatin (Homo sapiens) (UniProt P19883); assay: follistatin binders on small-molecule microarrays, primary screen, biochemical, small-molecule microarray, 635/667 nm fluorescence (AID 1132); conditions: FST binding, 635 nm fluorescence, higher = more signal
Follistatin (Homo sapiens), sequence (P19883 whole entry, looked up): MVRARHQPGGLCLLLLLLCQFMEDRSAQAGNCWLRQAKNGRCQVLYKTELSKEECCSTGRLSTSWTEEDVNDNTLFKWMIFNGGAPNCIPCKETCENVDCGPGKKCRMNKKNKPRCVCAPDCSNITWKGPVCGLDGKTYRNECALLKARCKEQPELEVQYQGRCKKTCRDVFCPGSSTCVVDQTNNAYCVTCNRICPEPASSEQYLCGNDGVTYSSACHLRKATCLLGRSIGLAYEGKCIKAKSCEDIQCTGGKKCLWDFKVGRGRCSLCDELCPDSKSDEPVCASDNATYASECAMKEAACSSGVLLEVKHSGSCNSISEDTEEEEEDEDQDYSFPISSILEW

[14] = target: Fibroblast growth factor 2 (Homo sapiens) (UniProt P09038); assay: FGF2 binders on small-molecule microarrays, primary screen, biochemical, small-molecule microarray, 635/667 nm fluorescence (AID 1133); conditions: small-molecule microarray binding, FGF2, fluorescence 635/667; higher = more signal
Fibroblast growth factor 2 (Homo sapiens), sequence (P09038 whole entry, looked up): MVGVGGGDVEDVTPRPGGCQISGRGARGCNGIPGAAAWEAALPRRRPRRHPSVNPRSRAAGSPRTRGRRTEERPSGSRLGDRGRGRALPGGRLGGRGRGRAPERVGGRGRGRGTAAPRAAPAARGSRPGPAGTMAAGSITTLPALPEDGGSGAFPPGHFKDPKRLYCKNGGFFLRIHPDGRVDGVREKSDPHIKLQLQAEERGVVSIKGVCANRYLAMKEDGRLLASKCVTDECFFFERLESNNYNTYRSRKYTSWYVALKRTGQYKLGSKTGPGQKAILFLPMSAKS

[15] = mitochondrial membrane potential change in A549 cells, profiling panel, cell-based, JC-1 fluorescence, basal, 24 h, 100 nL (AID 1138); conditions: higher = more signal;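 note: A549 lung adenocarcinoma cells under basal conditions with no added stimulus; test concentration not given here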
Lefty1 = Lefty1 binders on small-molecule microarrays, primary screen, biochemical, small-molecule microarray, 635/667 nm fluorescence (AID 1139); conditions: small-molecule microarray binding, fluorescence 635/667; higher = more signal
[16] = test system: wheat germ agglutinin (Triticum aestivum), Alexa647-labelled; assay: wheat germ agglutinin binders on compound microarrays, profiling panel, artefact control for SMM control-protein annotation, biochemical, small-molecule microarray, 635/667 nm fluorescence (AID 1140); conditions: WGA-A647 binding, 635 nm fluorescence, higher = more signal;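 note: score merges 667 nm feature emission with signal to noise over triplicate slides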
[17] = target: Luciferin 4-monooxygenase (Photinus pyralis) (UniProt P08659); assay: firefly luciferase enzyme inhibitors, primary screen, biochemical, luminescence, purified enzyme, 2006 set (AID 1141); conditions: SteadyGlo luminescence, 30 min, higher = more signal, called active from +8 up or from −8 down;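 note: cell-free assay with purified firefly luciferase at 100 ng per well in PBS; test concentration not given here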
Luciferin 4-monooxygenase (Photinus pyralis), sequence (P08659 whole entry, looked up): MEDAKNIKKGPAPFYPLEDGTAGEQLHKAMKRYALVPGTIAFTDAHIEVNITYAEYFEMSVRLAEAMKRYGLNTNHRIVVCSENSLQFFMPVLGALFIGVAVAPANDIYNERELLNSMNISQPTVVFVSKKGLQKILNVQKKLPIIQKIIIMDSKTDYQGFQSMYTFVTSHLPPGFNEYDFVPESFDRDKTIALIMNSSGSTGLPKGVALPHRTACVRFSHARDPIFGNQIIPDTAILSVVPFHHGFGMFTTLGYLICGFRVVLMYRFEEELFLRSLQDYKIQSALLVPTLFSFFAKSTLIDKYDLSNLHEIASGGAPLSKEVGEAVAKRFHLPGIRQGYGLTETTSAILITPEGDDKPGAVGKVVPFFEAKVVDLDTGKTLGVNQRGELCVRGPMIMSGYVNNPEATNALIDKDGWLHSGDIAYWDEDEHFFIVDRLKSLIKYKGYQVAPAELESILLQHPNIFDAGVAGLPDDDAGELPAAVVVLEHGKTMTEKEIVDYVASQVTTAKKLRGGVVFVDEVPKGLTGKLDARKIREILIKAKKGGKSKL

Structure (SMILES) | composite z-score (Albumin (Bos taurus)) | composite Z-score [1] | composite z-score [2] | composite z-score [3] | composite z-score [4] | composite z-score [5] | composite z-score [6] | composite z-score (Sam68 (KHDRBS1)) | composite z-score [7] | composite z-score [8] | composite z-score [9] | composite z-score [10] | composite z-score [11] | composite z-score [12] | composite z-score [13] | composite z-score [14] | z-score [15] | composite z-score (Lefty1) | composite z-score [16] | z-score [17]
CCOC(=O)NN=C1C[C@@H](O)[C@@H](O)[C@@H]2[C@@H]3C(=O)N([C@@H](C)c4ccccc4)C(=O)[C@@H]3CC[C@H]12 | 0.0904 | -0.36 (inactive) | -0.0647 | -0.0424 | -0.119 | -0.156 | -0.111 | 0.338 | 0.183 | 0.297 | 0.236 | 0.416 | -0.35 | 0.65 | 0.285 | 0.166 | -0.877 | 0.246 | 0.152 | 0.846 (inactive)
COc1cccc([C@H]2Oc3ccc(OC)cc3C(=NO[C@@H](C)c3cn([C@H](CO)Cc4ccccc4)nn3)[C@@H]2O)c1 | 0.874 | 0.637 (inactive) | -0.132 | -0.207 | -0.0163 | 0.107 | 0.664 | -0.0592 | -0.54 | 0.373 | -2.13 | -0.92 | -0.104 | 0.778 | -0.476 | 0.109 | -1.09 | 0.102 | 0.305 | -0.0592 (inactive)
COC(=O)[C@H](C)NC(=O)CCC1CC(OC(=O)NCc2ccc3c(c2)OCO3)CC2(CCCC(COC(=O)NCC(c3ccccc3)c3ccccc3)O2)O1 (stereo not given in full) | 0.409 | 0.265 (inactive) | 0.0159 | -0.123 | 0.478 | 1.29 | 0.165 | 1.29 | 0.738 | 1.12 | 1.31 | 1.22 | 0.136 | 0.925 | 0.986 | 0.903 | -1.35 | 1.25 | 0.31 | 0.834 (inactive)
CCOC(=O)[C@H](CC(C)C)NC(=O)CCC1CC(OC(=O)NCCc2ccc(F)cc2)CC2(CCCC(COC(=O)NCCc3ccccc3OC)O2)O1 (stereo not given in full) | 0.788 | 0.0516 (inactive) | -0.0647 | -0.0781 | 0.56 | 0.907 | 0.419 | 1.29 | 0.337 | 1.09 | 1.35 | 0.903 | 0.0376 | 0.956 | 0.236 | 0.399 | 0.848 | 0.522 | 0.0393 | 0.109 (inactive)
CO[C@@H]1COC(=O)CC=C[C@@H](C)[C@H](OC)COC(=O)[C@@H](C)COC(=O)CC=C[C@H]1C | -0.797 | 0.0068 (inactive) | -0.055 | -0.124 | -0.679 | -0.824 | -0.0936 | -0.983 | 1.47 | -0.423 | -0.227 | -1.38 | -0.482 | -1.39 | 1.18 | 0.867 | 1.2 | 1.24 | -0.839 | -0.798 (inactive)
C[C@@H](ON=C1[C@H]2CCn3c(=O)n(-c4ccccc4)c(=O)n3[C@H]2[C@H](O)[C@@H]2O[C@H]12)c1cn([C@@H]2COC[C@H]2O)nn1 | -0.244 | -0.419 (inactive) | 0.0159 | -0.0938 | 0.134 | -0.282 | 0.211 | 0.509 | 0.534 | 0.459 | -0.0522 | 0.619 | 0.0584 | 0.544 | 0.414 | 0.433 | -0.339 | 0.691 | 0.0978 | 0.704 (inactive)
CC(CCN1CCc2nc(-c3ccccc3)c(-c3ccccc3)cc2C1)=NOC[C@@H](O)COCc1ccco1 | 0.148 | 0.0366 (inactive) | 0.062 | -0.153 | 0.0111 | 0.197 | -0.202 | 1.08 | 1.03 | 0.501 | 0.567 | 0.697 | 0.475 | 0.19 | 1.15 | 0.496 | 2 | 1.03 | 0.679 | -1.46 (inactive)
CC(C)[C@@H](OCc1ccccc1)[C@H](C)C=NOC[C@@H](O)COCc1ccco1 | -0.113 | -0.0572 (inactive) | -0.819 | -0.244 | -0.512 | 0.0121 | 0.0218 | -0.185 | -1.48 | -1.15 | 1.29 | -0.244 | -0.277 | -1.75 | -1.05 | -1.37 | -0.541 | -0.801 | -1.29 | 0.331 (inactive)
COc1ccc(O[C@H]2C=C[C@@H](c3ccccc3)O[C@@H]2CON=C(C)CCN2CCc3nc(-c4ccccc4)c(-c4ccccc4)cc3C2)cc1 | 0.628 | -0.508 (inactive) | -0.085 | -0.18 | -0.117 | -0.0458 | -0.251 | -0.83 | -0.163 | 0.799 | 1.38 | -0.536 | 0.119 | 0.948 | 0.477 | 0.0194 | 1.87 | 0.269 | 0.0216 | 0.84 (inactive)
CON=Cc1ccc(C(=O)N2[C@H](c3ccc(C)cc3)[C@@H](C)CC[C@H]2C(=O)OC)cc1 | 0.54 | 0.059 (inactive) | 0.0257 | -0.202 | 0.0882 | 0.715 | 0.251 | 1.11 | 0.262 | 0.669 | 2.72 | 0.73 | -0.176 | 0.53 | 0.419 | 0.412 | -0.0876 | 0.595 | 0.112 | -1.06 (inactive)
CCCNC(=O)OC[C@H]1O[C@H](CCON=C(C)CCN2CCc3nc(CC)c(CC)cc3C2)C=C[C@@H]1Oc1ccc(OC)cc1 | 0.322 | 0.0421 (inactive) | 0.105 | -0.14 | -0.164 | 0.176 | 0.0186 | 0.285 | -0.0024 | 0.0004 | 0.869 | -0.476 | 0.512 | 0.564 | 0.248 | -0.167 | 0.77 | 0.374 | 0.316 | -0.512 (inactive)
